This note sets out measurements from PubChem BioAssay (EPA / NIEHS).

Activity calls are given as the source filed them. Rule for the calls: active = hit-call score of the fitted dose curve at least 0.9, where 1 is the maximum; inactive = score below 0.9.

Details in all cases: mRNA level, 48 h; actives raise or lower the signal
Read-out in test [1]: Tumor necrosis factor receptor superfamily member 6 (Homo sapiens) (UniProt P25445)
The test can be described thus: LTEA_HepaRG_FAS: Life Technologies and Expression Analysis (LTEA) Assay for Fas cell surface death receptor (FAS) using HepaRG (AID 2283447). In a few lines: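 Differentiated human HepaRG cells, pre-cultured 48 h, were exposed in duplicate for 48 h to 8-point half-log concentrations (top 100 uM, 0.5% DMSO) in serum-free induction medium; FAS mRNA measured by qRT-PCR, normalized to ACTB/GAPDH/POLR2A, bidirectional fit versus DMSO.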

Read-out in test [2]: Fatty acid synthase (Homo sapiens) (UniProt P49327)
Nature of the test: LTEA_HepaRG_FASN: Life Technologies and Expression Analysis (LTEA) Assay for Fatty Acid Synthase (FASN) using HepaRG (AID 2283448). In a few lines: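 Transcript-level assay: HepaRG liver cells are treated for 48 h across an eight-point range topping at 100 uM, and FASN mRNA, normalized to three housekeeping genes, is compared with DMSO controls in both directions.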

Read-out in test [3]: Cyclin D2 (CCND2), CCND2 (gene 894)
Nature of the test: LTEA_HepaRG_CCND2: Life Technologies and Expression Analysis (LTEA) Assay for Cyclin D2 (CCND2) using HepaRG (AID 2283449).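 Note: CCND2 transcript measured by TaqMan qRT-PCR and normalised to three housekeeping genes.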 The gist of the method:
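Differentiated human HepaRG cells were exposed for 48 h in serum-free induction medium to eight half-log concentrations topping at 100 uM (0.5% DMSO vehicle). CCND2 mRNA was quantified by TaqMan qRT-PCR, normalised to ACTB, GAPDH and POLR2A, and fitted bidirectionally against DMSO.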

Read-out in test [4]: Cyclin Dependent Kinase Inhibitor 1A (CDKN1A), CDKN1A (gene 1026)
The test can be described thus: LTEA_HepaRG_CDKN1A: Life Technologies and Expression Analysis (LTEA) Assay for Cyclin Dependent Kinase Inhibitor 1A (CDKN1A) using HepaRG (AID 2283450). The gist of the method: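 HepaRG, 48 h dosing, 8-pt half-log series from 100 uM top, 0.5% DMSO vehicle, duplicates. Readout: TaqMan qRT-PCR of CDKN1A transcript, housekeeping-normalized (ACTB, GAPDH, POLR2A). Up/down curve fit relative to DMSO.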

Read-out in test [5]: catalase (CAT), CAT (gene 847)
Nature of the test: LTEA_HepaRG_CAT: Life Technologies and Expression Analysis (LTEA) Assay for catalase (CAT) using HepaRG (AID 2283452). In a few lines: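 Differentiated HepaRG cells in serum-free induction medium were dosed 48 h in duplicate, eight half-log concentrations from 100 uM in 0.5% DMSO. Transcript measured by TaqMan qRT-PCR, normalised to ACTB/GAPDH/POLR2A, fitted bidirectionally against DMSO.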

Read-out in test [6]: flavin-containing dimethylaniline monooxygenases 3 (FMO3), FMO3 (gene 2328)
The test can be described thus: LTEA_HepaRG_FMO3: Life Technologies and Expression Analysis (LTEA) Assay for flavin-containing dimethylaniline monooxygenases 3 (FMO3) using HepaRG (AID 2283453). The gist of the method: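 HepaRG, 48 h exposure, 8-pt half-log series from 100 uM, 0.5% DMSO vehicle, duplicates; FMO3 transcript by Fluidigm TaqMan qRT-PCR, housekeeping-normalized; gain/loss fit vs DMSO.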

Read-out in test [7]: Cytochrome P450 (CYP1A1), CYP1A1 (gene 1543)
The test can be described thus: LTEA_HepaRG_CYP1A1: Life Technologies and Expression Analysis (LTEA) Assay for Cytochrome P450 (CYP1A1) using HepaRG (AID 2283454). In a few lines:
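qRT-PCR read-out: CYP1A1 transcript normalized to three housekeeping genes, fitted bidirectionally against 0.5% DMSO vehicle baseline. Human HepaRG cells, 48 h chemical exposure, 8-point half-log series topping at 100 uM.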

Read-out in test [8]: Forkhead box O1 (FOXO1), FOXO1 (gene 2308)
The test can be described thus: LTEA_HepaRG_FOXO1: Life Technologies and Expression Analysis (LTEA) Assay for Forkhead box O1 (FOXO1) using HepaRG (AID 2283456). The gist of the method: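 Differentiated human HepaRG cells in serum-free induction medium were exposed in duplicate for 48 h to eight half-log concentrations (top 100 uM, 0.5% DMSO). FOXO1 mRNA was measured by TaqMan qRT-PCR, normalised to ACTB, GAPDH and POLR2A, and fitted bidirectionally against DMSO.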

Read-out in test [9]: growth arrest and DNA damage 45 (GADD45A), GADD45A (gene 1647)
The test can be described thus: LTEA_HepaRG_GADD45A: Life Technologies and Expression Analysis (LTEA) Assay for growth arrest and DNA damage 45 (GADD45A) using HepaRG (AID 2283458). In a few lines:
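Human HepaRG liver cells are treated in duplicate for 48 h with chemicals in 0.5% DMSO, highest concentration 100 uM. Expression is read by qRT-PCR and analyzed in both directions against vehicle.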

Read-out in test [10]: Forkhead box O3 (FOXO3), FOXO3 (gene 2309)
The test can be described thus: LTEA_HepaRG_FOXO3: Life Technologies and Expression Analysis (LTEA) Assay for Forkhead box O3 (FOXO3) using HepaRG (AID 2283459). The gist of the method:
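Differentiated human HepaRG cells in serum-free induction medium were exposed in duplicate for 48 h to eight half-log concentrations up to 100 uM in 0.5% DMSO. FOXO3 mRNA was quantified by qRT-PCR, normalized to ACTB, GAPDH and POLR2A, with bidirectional fitting versus DMSO.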

Read-out in test [11]: ABC Transporter (ABCB1), ABCB1 (gene 5243)
Nature of the test: LTEA_HepaRG_ABCB1: Life Technologies and Expression Analysis (LTEA) Assay for ABC Transporter (ABCB1) using HepaRG (AID 2283460). The gist of the method:
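Differentiated human HepaRG cells, plated 48 h then switched to serum-free induction medium, were exposed in duplicate to eight half-log concentrations up to 100 uM in 0.5% DMSO for 48 h. ABCB1 mRNA was measured by TaqMan qRT-PCR, normalized to ACTB/GAPDH/POLR2A.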

Read-out in test [12]: growth arrest and DNA damage 45 (GADD45B), GADD45B (gene 4616)
Nature of the test: LTEA_HepaRG_GADD45B: Life Technologies and Expression Analysis (LTEA) Assay for growth arrest and DNA damage 45 (GADD45B) using HepaRG (AID 2283461). The gist of the method: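 qRT-PCR read-out (Fluidigm TaqMan, housekeeping-normalized) of mRNA change in human HepaRG cells after 48 h chemical exposure; 8-point curve, top 100 uM, half-log steps, 0.5% DMSO vehicle; gain or loss fitted relative to DMSO baseline.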

Read-out in test [13]: ABC Transporter (ABCC3), ABCC3 (gene 8714)
Nature of the test: LTEA_HepaRG_ABCC3: Life Technologies and Expression Analysis (LTEA) Assay for ABC Transporter (ABCC3) using HepaRG (AID 2283462). The gist of the method:
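qRT-PCR read-out of ABCC3 transcript, normalized to three housekeeping genes (ACTB, GAPDH, POLR2A), after 48 h chemical exposure of human HepaRG cells. Eight half-log concentrations, highest 100 uM, in 0.5% DMSO; gain or loss fitted relative to DMSO baseline.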

Read-out in test [14]: ABC Transporter (ABCB11), ABCB11 (gene 8647)
The test can be described thus: LTEA_HepaRG_ABCB11: Life Technologies and Expression Analysis (LTEA) Assay for ABC Transporter (ABCB11) using HepaRG (AID 2283463). The gist of the method:
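Differentiated human HepaRG cells were exposed for 48 h in serum-free induction medium to eight half-log concentrations up to 100 uM in 0.5% DMSO. ABCB11 mRNA was quantified by qRT-PCR, normalized to ACTB, GAPDH and POLR2A, and fitted bidirectionally versus DMSO.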

Read-out in test [15]: ABC Transporter (ABCC2), ABCC2 (gene 1244)
The test can be described thus: LTEA_HepaRG_ABCC2: Life Technologies and Expression Analysis (LTEA) Assay for ABC Transporter (ABCC2) using HepaRG (AID 2283464). In a few lines: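 qRT-PCR (TaqMan, Fluidigm array) read-out of ABCC2 mRNA, normalized to three housekeeping genes. Differentiated HepaRG cells were treated 48 h in serum-free induction medium with 8-point half-log series from 100 uM in 0.5% DMSO; curves fitted bidirectionally relative to DMSO.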

Read-out in test [16]: Broad substrate specificity ATP-binding cassette transporter ABCG2 (Homo sapiens) (UniProt Q9UNQ0)
The test can be described thus: LTEA_HepaRG_ABCG2: Life Technologies and Expression Analysis (LTEA) Assay for ABC Transporter (ABCG2) using HepaRG (AID 2283465). The gist of the method:
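Differentiated HepaRG cells in serum-free induction medium were exposed for 48 h, in duplicate, to eight half-log concentrations up to 100 uM in 0.5% DMSO. ABCG2 mRNA was measured by TaqMan qRT-PCR, normalized to ACTB, GAPDH and POLR2A, and fitted bidirectionally versus DMSO.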

Read-out in test [17]: ATP-citrate lyase (ACLY), ACLY (gene 47)
Nature of the test: LTEA_HepaRG_ACLY: Life Technologies and Expression Analysis (LTEA) Assay for ATP-citrate lyase (ACLY) using HepaRG (AID 2283466). The gist of the method: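 Differentiated human HepaRG cells in serum-free induction medium exposed 48 h, in duplicate, to eight half-log concentrations from 100 uM top in 0.5% DMSO; ACLY mRNA measured by qRT-PCR, normalized to ACTB, GAPDH, POLR2A, fitted bidirectionally versus DMSO.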

Read-out in test [18]: Cyclin D1 (CCND1), CCND1 (gene 595)
Nature of the test: LTEA_HepaRG_CCND1: Life Technologies and Expression Analysis (LTEA) Assay for Cyclin D1 (CCND1) using HepaRG (AID 2283451). In a few lines:
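qRT-PCR (Fluidigm 96.96 array) read-out of transcript level, housekeeping-normalized (ACTB/GAPDH/POLR2A). HepaRG cells, 48 h chemical exposure, 8-point half-log series from 100 uM, 0.5% DMSO vehicle; gain or loss relative to DMSO baseline.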

Read-out in test [19]: CFLAR gene, CFLAR (gene 8837)
Nature of the test: LTEA_HepaRG_CFLAR: Life Technologies and Expression Analysis (LTEA) Assay for CFLAR gene using HepaRG (AID 2283455). The gist of the method: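 HepaRG cells were plated for 48 h, switched to serum-free induction medium, then exposed in duplicate for 48 h to 8 concentrations (top 100 uM, half-log steps, 0.5% DMSO). CFLAR mRNA was measured by qRT-PCR, normalized to ACTB, GAPDH and POLR2A.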

Chain of Fatty acid synthase (Homo sapiens) (P49327 whole entry, looked up): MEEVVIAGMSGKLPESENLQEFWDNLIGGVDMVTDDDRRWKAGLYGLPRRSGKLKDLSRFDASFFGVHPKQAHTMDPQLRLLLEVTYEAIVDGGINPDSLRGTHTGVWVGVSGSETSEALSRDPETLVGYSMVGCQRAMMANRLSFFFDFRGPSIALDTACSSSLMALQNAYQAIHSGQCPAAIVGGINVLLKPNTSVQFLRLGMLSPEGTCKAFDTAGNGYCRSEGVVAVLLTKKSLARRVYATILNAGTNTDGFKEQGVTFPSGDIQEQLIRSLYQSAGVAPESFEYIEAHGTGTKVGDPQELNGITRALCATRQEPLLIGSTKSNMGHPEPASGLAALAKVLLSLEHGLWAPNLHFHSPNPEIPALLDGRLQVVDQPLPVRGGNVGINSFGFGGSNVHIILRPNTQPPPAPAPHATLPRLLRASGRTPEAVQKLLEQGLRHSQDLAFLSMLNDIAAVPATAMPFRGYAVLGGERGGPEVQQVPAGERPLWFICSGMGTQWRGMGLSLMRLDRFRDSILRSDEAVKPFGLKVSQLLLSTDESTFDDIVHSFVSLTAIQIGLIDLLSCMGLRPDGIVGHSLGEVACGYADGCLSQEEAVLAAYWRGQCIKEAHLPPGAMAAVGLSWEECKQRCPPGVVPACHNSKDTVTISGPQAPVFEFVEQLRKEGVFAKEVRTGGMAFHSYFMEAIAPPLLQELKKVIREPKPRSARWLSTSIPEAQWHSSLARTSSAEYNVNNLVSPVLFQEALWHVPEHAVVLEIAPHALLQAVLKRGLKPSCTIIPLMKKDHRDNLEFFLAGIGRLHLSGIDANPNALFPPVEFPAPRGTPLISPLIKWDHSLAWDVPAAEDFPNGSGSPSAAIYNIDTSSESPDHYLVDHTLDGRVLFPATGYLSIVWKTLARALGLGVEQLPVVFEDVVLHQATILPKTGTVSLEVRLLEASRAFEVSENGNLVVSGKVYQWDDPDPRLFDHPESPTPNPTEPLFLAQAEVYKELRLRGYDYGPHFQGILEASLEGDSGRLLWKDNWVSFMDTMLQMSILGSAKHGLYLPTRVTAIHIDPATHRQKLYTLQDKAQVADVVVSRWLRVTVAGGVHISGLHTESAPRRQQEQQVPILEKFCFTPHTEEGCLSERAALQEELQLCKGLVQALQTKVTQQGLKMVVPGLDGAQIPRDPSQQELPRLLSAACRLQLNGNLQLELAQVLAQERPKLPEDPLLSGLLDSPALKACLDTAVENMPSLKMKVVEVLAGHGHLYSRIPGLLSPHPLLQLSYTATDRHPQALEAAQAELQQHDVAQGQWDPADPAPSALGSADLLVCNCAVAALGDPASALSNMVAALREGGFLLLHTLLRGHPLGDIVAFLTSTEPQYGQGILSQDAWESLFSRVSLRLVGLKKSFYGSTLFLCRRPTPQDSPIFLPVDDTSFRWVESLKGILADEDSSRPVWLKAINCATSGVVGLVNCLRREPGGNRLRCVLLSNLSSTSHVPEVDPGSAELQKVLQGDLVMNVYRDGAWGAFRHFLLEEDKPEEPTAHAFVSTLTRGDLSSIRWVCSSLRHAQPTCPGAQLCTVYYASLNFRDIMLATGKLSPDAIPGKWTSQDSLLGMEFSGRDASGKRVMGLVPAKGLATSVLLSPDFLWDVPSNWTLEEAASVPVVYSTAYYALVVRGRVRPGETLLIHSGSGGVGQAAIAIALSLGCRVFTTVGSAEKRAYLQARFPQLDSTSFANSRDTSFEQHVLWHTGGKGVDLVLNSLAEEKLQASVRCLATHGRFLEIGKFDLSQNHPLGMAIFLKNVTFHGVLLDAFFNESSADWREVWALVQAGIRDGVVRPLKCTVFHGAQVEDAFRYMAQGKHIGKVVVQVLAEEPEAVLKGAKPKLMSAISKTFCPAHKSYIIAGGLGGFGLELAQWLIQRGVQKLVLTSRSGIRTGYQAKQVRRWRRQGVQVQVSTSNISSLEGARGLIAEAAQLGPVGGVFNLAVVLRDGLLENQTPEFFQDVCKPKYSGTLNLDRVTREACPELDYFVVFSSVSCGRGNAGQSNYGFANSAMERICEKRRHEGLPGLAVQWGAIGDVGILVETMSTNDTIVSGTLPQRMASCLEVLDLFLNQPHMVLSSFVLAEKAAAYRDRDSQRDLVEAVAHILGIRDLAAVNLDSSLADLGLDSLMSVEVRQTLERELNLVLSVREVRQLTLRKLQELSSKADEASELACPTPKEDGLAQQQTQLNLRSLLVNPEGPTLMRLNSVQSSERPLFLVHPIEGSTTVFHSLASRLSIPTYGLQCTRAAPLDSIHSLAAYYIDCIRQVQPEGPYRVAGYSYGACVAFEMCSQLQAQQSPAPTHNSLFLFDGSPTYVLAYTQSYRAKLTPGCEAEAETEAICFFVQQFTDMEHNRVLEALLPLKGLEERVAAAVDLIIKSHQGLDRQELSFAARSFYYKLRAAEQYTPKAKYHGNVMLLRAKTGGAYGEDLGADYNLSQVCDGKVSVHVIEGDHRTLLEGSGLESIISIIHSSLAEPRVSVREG
Chain of Broad substrate specificity ATP-binding cassette transporter ABCG2 (Homo sapiens) (Q9UNQ0 whole entry, looked up): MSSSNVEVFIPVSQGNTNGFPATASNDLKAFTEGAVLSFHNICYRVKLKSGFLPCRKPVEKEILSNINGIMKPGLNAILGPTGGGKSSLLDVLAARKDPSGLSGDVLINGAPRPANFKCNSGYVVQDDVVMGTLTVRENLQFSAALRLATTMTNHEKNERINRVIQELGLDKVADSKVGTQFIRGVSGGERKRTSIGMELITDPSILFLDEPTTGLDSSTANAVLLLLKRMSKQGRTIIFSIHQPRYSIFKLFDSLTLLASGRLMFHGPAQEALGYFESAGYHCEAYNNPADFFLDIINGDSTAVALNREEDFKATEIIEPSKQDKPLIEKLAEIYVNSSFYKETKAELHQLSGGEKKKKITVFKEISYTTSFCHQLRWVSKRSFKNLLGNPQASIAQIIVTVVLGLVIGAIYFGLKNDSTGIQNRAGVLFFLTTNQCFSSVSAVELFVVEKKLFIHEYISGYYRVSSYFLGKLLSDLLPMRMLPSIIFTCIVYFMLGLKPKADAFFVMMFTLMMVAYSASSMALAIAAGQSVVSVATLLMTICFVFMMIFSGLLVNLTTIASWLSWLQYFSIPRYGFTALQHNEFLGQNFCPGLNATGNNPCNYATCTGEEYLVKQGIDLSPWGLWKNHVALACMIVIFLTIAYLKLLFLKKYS

As to `CCCCCCCCCCCC(=O)OC`, the outcome in [1], in test [2], in test [3], in [4], in [5] and in [6] was inactive. Also, the result in test [8], in [9], in test [10], in [11], in test [12] and in test [13] was inactive. Besides, the compound was classed as inactive in test [14], in test [15], in [16] and in test [17]. Besides, the AC50 (in general, the concentration giving half of the maximal activity seen) in [7] is 60.3 µM (active).
With `c1cc(-c2ccncc2)ccn1`, the outcome in test [1], in test [2], in test [3], in test [4], in [18] and in test [5] was inactive. For the same compound, the compound was called inactive in [6], in test [8], in test [9], in test [10], in test [11] and in [12]. Also, the result in test [13], in [16] and in [17] was inactive. The AC50 in [7] is 50 µM (active).
In the case of `CCCCc1ccc2c(n1)[C@@H](c1ccc(OC)cc1C[C@H](C)C(=O)O)[C@H](C(=O)O)[C@H]2c1ccc2c(c1)OCO2`, the compound was classed as inactive in [1], in [2], in test [3], in test [4], in test [5] and in test [6]. Moreover, the compound was called inactive in test [19], in test [8], in test [9], in test [10], in test [11] and in test [12]. For the same compound, the outcome in [13], in [14], in test [15], in [16] and in [17] was inactive. The AC50 in test [7] is 71.7 µM (active).
As for `CCOC(=O)C(C)(C)Oc1ccc(Cl)cc1`, the compound was called inactive in [1], in test [2], in [4], in [18], in test [5] and in test [6]. In addition, the compound was classed as inactive in test [8], in test [9], in test [10], in [11], in [12] and in test [13]. Further, the result in test [15], in test [16] and in test [17] was inactive. Further, the AC50 in test [3] was 12.2 µM (active); in [7] it was 50 µM (active).
